# KB-V1 MDR tox: kills drug-selected multidrug resistant KB-V1 cells; Potency, µM (doses to about 46.1 µM), usual class: cytotoxic; AID 1347076; actives 3.4% (n = 400,000); KB-V1 MDR cells viability, CellTiter-Glo, 72 h; note: nearly all actives have a fitted effect of over 60% in size
#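 Potencies derive from concentration-effect curves fitted to normalized luminescence (CellTiter-Glo) of KB-V1 cells treated for 72 h at 37 degrees C in phenol-red-free DMEM containing 10% FBS.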
# SW480 rerep: induces DNA re-replication in SW480 colon adenocarcinoma cells. Potency, µM (titrated, usually from 46.1 µM), usual class: activators. actives 1.8% (n = 340,000). AID 624297. SW480 DNA re-replication, Hoechst DNA content imaging, 48 h; note: nearly all actives have a fitted effect of over 55% in size
#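 First, 250 cells per well were seeded. Next, compound or vehicle (23 nL) was pinned in, plates sat 48 hr at 37 C. Finally Hoechst was added for 40 min before fluorescence scanning.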
# KB-3-1 cytotox: KB-3-1 parental cell cytotoxicity. actives 1.4% (n = 400,000). KB-3-1 viability, CellTiter-Glo ATP luminescence, 72 h. AID 1347075. Potency, µM (top dose mostly 46.1 µM), usual class: cytotoxic; note: nearly all actives have a fitted effect of over 60% in size
#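 Multi-concentration cytotoxicity screen in KB-3-1 cells grown in DMEM lacking phenol red with 10% FBS. After 72 h at 37 °C with compound, ATP-dependent luminescence was recorded.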
# MCF10A rerep: induces DNA re-replication in MCF 10a normal breast cells | MCF 10A DNA re-replication, Hoechst nuclear intensity, 48 h | actives 2.9% (n = 350,000) | Potency, µM (highest dose often 46.1 µM), hits mostly activators; note: nearly all actives have a fitted effect of over 50% in size
# HT1080 IDH1KD tx: kills HT-1080 cells with IDH1 knockdown; HT-1080 IDH1 knockdown viability, ATP luminescence, 48 h; Potency, µM (titrated, usually from 46.1 µM), usual class: cytotoxic; actives 2% (n = 360,000)
#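 Luminescent ATP read-out (CellTiter-Glo, 10 min at room temperature) after 48 h compound exposure at 37 °C gave viability of IDH1-knockdown HT-1080 cells. Activity was normalised to DMSO and cell-free wells, then fitted as concentration-response curves.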
# HT1080-NT tox: kills 2HG-producing HT-1080-NT fibrosarcoma cells; actives 1.6% (n = 360,000); Potency, µM (doses to about 46.1 µM), usual class: cytotoxic; AID 686970; HT-1080-NT fibrosarcoma viability, CellTiter-Glo ATP luminescence, 48 h;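 note: NT is the 2HG producing partner of a matched IDH1 knockdown line; nearly all actives have a fitted effect of over 55% in size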
#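 Fibrosarcoma NT cells, 750 per well in 5% FBS RPMI, were exposed to compound for 48 hours. Viability: CellTiter-Glo luminescence.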
# A number is an active result; . = inactive; ? = inconclusive; / = not tested or not shown; ! = not confirmed by another sample; [ ] = another dose, or the depositor's remark. Hits are enriched below; roughly 7.9% of the tested compounds scored in any of these assays. Calls come from the whole dose curve; as a rule, active = well fitted curve in the direction sought with a large enough effect; inconclusive = small, poorly fitted or top-dose-only effect, or another doubt; inactive = no such curve, though single readings can be large; an effect the other way counts as inactive or inconclusive.
SMILES,KB-V1 MDR tox,SW480 rerep,KB-3-1 cytotox,MCF10A rerep,HT1080 IDH1KD tx,HT1080-NT tox
CCn1c(SCC(=O)Nc2cccnc2Cl)nnc1-c1ccccc1,21µM,.,.,.,.,.
Cc1ccc2cccc(NC(=S)NC(=O)c3ccccc3)c2n1,?,16µM,.,?,.,.
Cc1cc(C)c2c(N)c(C(=O)N/N=C/c3cccnc3)sc2n1,.,?,.,16µM,.,.
COc1cccc(NC(=O)CN(C)C(=O)c2c(C)nn(Cc3ccc(C)cc3)c2Cl)c1,.,.,.,.,.,.
Cn1c(=O)c2cc(S(=O)(=O)NCCC(=O)N3CC=C(c4ccccc4)CC3)ccc2n(C)c1=O,23µM,.,.,.,.,.
CCC(C)NS(=O)(=O)c1ccc(OCC(=O)NCc2ccc3c(c2)OCO3)cc1 (centres undefined),.,.,.,.,.,.
COC(=O)[C@@]1(Cc2ccc(F)cc2)[C@H]2c3cc(C(=O)N(C)C)n(Cc4ccc(C)o4)c3C[C@H]2CN1C(=O)c1ccccc1,16.4µM,/,?,/,20.6µM,?
CCOc1ccc2oc(C(=O)O)c(C)c2c1,.,.,.,.,.,.
N#CCN(C(=O)COC(=O)CCCNC(=O)c1ccc(Cl)cc1)c1ccccc1,20.6µM,.,.,.,.,.
O=C(Cn1nc(C(=O)O)c2ccccc2c1=O)c1c[nH]c2ccccc12,.,?,.,.,.,.
OC(c1ccccn1)(c1ccccn1)c1ccccn1,10µM,?,.,?,?,?
COc1ccccc1NC(=O)N1CCC(c2nc3cc(C)c(C)cc3[nH]2)CC1,9.2µM,5.8µM,1.6µM,3.7µM,5.8µM,5.8µM
Cn1nnnc1Sc1ncnc2scc(-c3ccc(Br)cc3)c12,?,?,12µM,?,/,/
Cc1ccc(OCCn2cc(C(=S)N3CCCC3)c3ccccc32)cc1C,5.2µM,?,5.8µM,?,7.3µM,?
CC1=CC(C)(C)N(S(=O)(=O)c2ccc(C)cc2)c2cc(C)ccc21,6.5µM,7.3µM,3.7µM,?,1.3µM,1µM
O=C(O)COc1ccccc1C=NNc1ccc([N+](=O)[O-])cc1S(=O)(=O)Nc1ccc(Cl)cc1,.,.,.,2.1µM,.,.
Cc1ccc(-c2nc3sc(C(N)=O)c(N)c3c3c2CCCC3)cc1,?,16µM,.,5.2µM,.,.
COc1ccc(C(=O)NCCNc2nc3c(C)cccc3cc2C#N)cc1,.,.,.,18µM,.,.
Cc1cc2c(cc1C)N(C(=O)CSC1=NCCS1)C(C)(C)c1ssc(=S)c1-2,16µM,.,.,.,?,.
O=C1[C@H](Cc2ccccc2)NCCCC[C@@H](c2ccc(Cl)cc2)N1Cc1ccccc1,23µM!,.,?,.,?,?
Cc1nc2ncnn2c(Nc2ccc3c(c2)OCO3)c1Cc1ccccc1,16µM,.,?,.,.,.
CCOC(=O)N1CCN(C(=O)c2cn(CC(C)C)c(=O)c3c2c2ccccc2n3C)CC1,.,.,.,.,.,.
Cc1cccc(N2CCN(C(c3ccccc3)c3nnc(-c4ccccc4F)o3)CC2)c1C (centres undefined),.,/,.,/,/,/
COc1ccc(C2CCCN2C(=S)Nc2cccc(Cl)c2)cc1OC (centres undefined),.,.,?,.,.,.
Fc1ccccc1CNCCC(Cc1ccccc1)c1ccc2c(c1)OCO2 (centres undefined),?,?,?,.,?,16µM
SMILES,KB-V1 MDR tox,SW480 rerep,KB-3-1 cytotox,MCF10A rerep,HT1080 IDH1KD tx,HT1080-NT tox
O=C(N/N=C/c1ccc([N+](=O)[O-])o1)c1ccc(O)cc1,?,?,?,?,6.51µM,5.8µM
CCOc1ccc(C(C)=O)cc1COc1cccnc1[N+](=O)[O-],12µM,21µM,?,?,?,?
CCc1cccc(C)c1NC(=S)NCCc1c(C)[nH]c2ccc(C)cc12,?,?,?,10µM,.,.
N#Cc1c(N2CCCC(O)C2)nc(N)c2c(N)nc3c(c12)CC(=O)N3C12CC3CC(CC(C3)C1)C2 (centres undefined),14.6µM,4.61µM,4.11µM,?,.,.
CC1(C(=O)Nc2ccc3c(c2)OCCO3)CCN1Cc1csc2ccccc12 (centres undefined),.,/,.,/,?,.
CC12CCC(C(=O)Nc3ccccc3Cl)([C@H](Br)C1=O)C2(C)C (some centres undefined),.,.,.,?,.,.
O=C(COC(=O)COc1ccccc1)NCc1ccccc1,.,.,.,.,.,.
Cc1ccc2c(CSc3nnc4ccccn34)cc(=O)oc2c1C,16µM,.,.,.,.,.
COc1ccc(/C(O)=C/C(=O)C(=O)Nc2c(C)n(C)n(-c3ccccc3)c2=O)cc1,16µM,.,.,?,.,.
CC1CCN(C(=O)CSc2nnc(Cc3cc(=O)[nH]c(=O)[nH]3)n2-c2ccc(Cl)cc2)CC1,.,.,.,.,.,.
COc1ccc(CC(=O)Nc2ccc(-c3nnc(-c4ccccc4)o3)cc2)cc1OC,?,.,.,.,.,.
CCOC(=O)CSc1nc2ccc(NC(=O)CSc3nnnn3Cc3ccccc3)cc2s1,.,.,?,.,.,.
COCCCNC(=O)Cc1c(C)c2c(cc(C)c3c(C(C)(C)C)coc32)oc1=O,5.2µM,2.3µM,5.2µM,?,2.9µM,4.1µM
Cc1cccc(N(C)C(=O)c2cc(S(=O)(=O)N3CCc4ccccc43)cn2C)c1,.,.,?,?,.,.
CC(=O)c1ccc(NC(=O)CCC(=O)OCC(F)(F)C(F)F)cc1,.,.,.,.,.,.
CCOC(=O)/C(C#N)=C/c1c(OCC)n(CC)c2ccccc12,7.3µM,.,.,.,.,.
CSc1ccccc1NC(=O)CN(c1ccccc1Br)S(C)(=O)=O,15µM,.,.,.,.,.
COc1ccc(S(=O)(=O)Nc2nc(C(F)(F)F)cs2)cc1,.,.,.,?,.,.
COc1ccc(C2=Nn3c(nnc3-c3ccccc3C(F)(F)F)SC2)cc1OC1CCOC1 (centres undefined),.,.,?,.,/,/
CCN(CC)c1ccc(NC(=O)c2cc(Cl)ccc2OC)cc1,?,.,.,?,21µM,?
CCc1cc2c(=O)nc3n(c2s1)Cc1ccccc1/C3=C(/O)c1ccccc1Cl,.,.,.,6.51µM,.,.
CC(=O)Nc1ccc2nc(NC(=O)c3ccc([N+](=O)[O-])o3)sc2c1,16.4µM,3.26µM,9.2µM,0.651µM,5.17µM,?
CC(C)Cc1nnc(NS(C)(=O)=O)s1,.,.,.,.,.,.
COc1ccc2nc(NC(=S)N(C)C)sc2c1,3.3µM,.,21µM,.,.,.
CCOC(=O)C1=C(CC)Nc2ccccc2N=C1NC(=O)c1oc2ccccc2c1C,?,.,.,?,.,.

# Screening results as filed in PubChem BioAssay.
